Data reported in paper PMC12280212.

How the values were obtained:
Assay in all cases: cross-linking mass spectrometry
Details in all cases: DSSO, in cells
TMEM109 = TMEM109 (UniProt Q9BVC6)
VIM = VIM (UniProt P08670)
YWHAB = YWHAB (UniProt P31946)
YWHAG = YWHAG (UniProt P61981)
Sequence of YWHAG (P61981 whole entry): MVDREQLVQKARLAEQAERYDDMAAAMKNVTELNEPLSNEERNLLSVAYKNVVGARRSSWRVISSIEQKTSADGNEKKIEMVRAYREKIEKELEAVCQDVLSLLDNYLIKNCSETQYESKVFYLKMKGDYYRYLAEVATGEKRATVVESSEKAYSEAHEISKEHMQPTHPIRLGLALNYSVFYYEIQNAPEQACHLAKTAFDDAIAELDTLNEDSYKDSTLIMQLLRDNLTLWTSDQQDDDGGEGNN

Sequence of TMEM109 (Q9BVC6 whole entry): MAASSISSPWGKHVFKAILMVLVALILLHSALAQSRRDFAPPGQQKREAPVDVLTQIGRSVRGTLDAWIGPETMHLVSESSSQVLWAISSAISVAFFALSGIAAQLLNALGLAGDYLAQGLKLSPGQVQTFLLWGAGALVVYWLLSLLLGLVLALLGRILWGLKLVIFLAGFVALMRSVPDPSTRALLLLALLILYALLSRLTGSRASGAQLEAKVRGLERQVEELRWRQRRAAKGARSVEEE
Sequence of ENO1, P06733 (P06733 whole entry): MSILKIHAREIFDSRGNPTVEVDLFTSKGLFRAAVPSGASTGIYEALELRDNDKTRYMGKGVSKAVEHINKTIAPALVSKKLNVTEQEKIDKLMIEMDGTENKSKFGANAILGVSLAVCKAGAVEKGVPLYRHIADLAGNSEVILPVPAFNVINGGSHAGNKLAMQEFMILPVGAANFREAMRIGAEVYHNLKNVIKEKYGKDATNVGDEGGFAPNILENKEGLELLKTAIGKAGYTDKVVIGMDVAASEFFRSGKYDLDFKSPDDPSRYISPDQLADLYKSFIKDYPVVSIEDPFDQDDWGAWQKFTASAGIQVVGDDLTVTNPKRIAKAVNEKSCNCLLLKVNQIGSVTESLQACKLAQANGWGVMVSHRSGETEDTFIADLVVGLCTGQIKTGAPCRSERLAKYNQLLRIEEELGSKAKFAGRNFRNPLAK
Sequence of TMEM43, Q9BTV4 (Q9BTV4 whole entry): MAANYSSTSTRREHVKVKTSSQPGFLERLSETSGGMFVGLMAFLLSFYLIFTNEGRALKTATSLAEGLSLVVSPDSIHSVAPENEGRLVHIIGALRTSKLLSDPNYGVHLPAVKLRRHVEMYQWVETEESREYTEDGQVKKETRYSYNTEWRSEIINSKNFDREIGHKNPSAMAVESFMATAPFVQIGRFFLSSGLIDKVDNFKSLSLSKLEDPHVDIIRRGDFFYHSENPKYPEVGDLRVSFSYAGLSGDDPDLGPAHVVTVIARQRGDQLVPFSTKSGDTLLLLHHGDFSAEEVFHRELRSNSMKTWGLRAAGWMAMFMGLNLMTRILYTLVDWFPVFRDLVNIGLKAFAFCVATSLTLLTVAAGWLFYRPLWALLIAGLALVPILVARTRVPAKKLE
Sequence of YWHAB, P31946 (P31946 whole entry): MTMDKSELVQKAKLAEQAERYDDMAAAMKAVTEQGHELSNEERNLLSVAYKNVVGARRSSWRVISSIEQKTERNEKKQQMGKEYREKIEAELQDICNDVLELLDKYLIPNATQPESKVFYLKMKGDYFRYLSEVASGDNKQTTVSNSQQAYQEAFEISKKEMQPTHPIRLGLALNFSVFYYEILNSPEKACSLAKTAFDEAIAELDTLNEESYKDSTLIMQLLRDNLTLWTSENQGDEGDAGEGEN
Sequence of YWHAB (P31946 whole entry): as above
Sequence of YWHAQ, P27348 (P27348 whole entry): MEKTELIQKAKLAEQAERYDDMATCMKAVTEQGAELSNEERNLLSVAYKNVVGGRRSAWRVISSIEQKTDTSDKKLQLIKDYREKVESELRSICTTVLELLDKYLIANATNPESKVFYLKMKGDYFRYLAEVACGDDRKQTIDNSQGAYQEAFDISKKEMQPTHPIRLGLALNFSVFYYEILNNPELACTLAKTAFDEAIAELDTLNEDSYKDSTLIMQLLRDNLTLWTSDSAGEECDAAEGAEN
Sequence of SEC22B, O75396 (O75396 whole entry): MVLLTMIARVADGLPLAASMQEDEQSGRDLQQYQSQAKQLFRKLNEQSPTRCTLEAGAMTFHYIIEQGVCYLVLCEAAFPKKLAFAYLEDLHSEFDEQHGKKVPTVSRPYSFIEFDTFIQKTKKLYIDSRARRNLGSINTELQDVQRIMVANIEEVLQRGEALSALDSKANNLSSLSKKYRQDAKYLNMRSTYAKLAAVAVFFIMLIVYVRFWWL

TMEM43, Q9BTV4
cross-linked residues (TMEM109): K16 - K215

SEC22B, O75396
cross-linked residues (TMEM109): K43 - K215

ENO1, P06733
cross-linked residues (VIM): K5 - K235

YWHAQ, P27348
cross-linked residues (YWHAB): K85 - K11

YWHAB, P31946
cross-linked residues (YWHAG): K11 - K77
